# D2 PAM-1 – positive allosteric modulators of human D2 dopamine receptor; P14416; DiscoveRx D2 beta-arrestin cells, luminescence, 90 min; 100% = 57 uM dopamine signal; 360,000 tested, 0.23% active; potentiation, % (concentration not given with the values); in the data active means potentiation above about 50%; inconclusive means mostly about 30% to 49%
#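 PathHunter beta-arrestin assay in DiscoveRx D2 cells. Compounds were added with an EC20 of dopamine (50 nM final) for 90 min at 37 deg C. Luminescence was read 1 h after detection reagent, with 57 uM dopamine as the EC100 control.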
# D2 ag-1 – activates the human D2 dopamine receptor; DiscoveRx PathHunter D2 beta-arrestin, luminescence, 90 min; 100% = 57 uM dopamine signal; activation, % (test concentration not listed); 360,000 tested, 0.084% active; in the data active means activation above about 40%; inconclusive means between about 15% and that limit
#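 DiscoveRx PathHunter D2 beta-arrestin cells (2,100/well) attached overnight, then compound-stimulated 90 min at 37 C in HBSS/10 mM HEPES/0.1% Tween-20 buffer; beta-galactosidase complementation read by luminescence after 1 h at ambient temperature. Dopamine 57 uM final (EC100) as control.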
# D2 PAM-2 – positive allosteric modulators of human D2 dopamine receptor | HEK293 T-REx D2, calcium flux, EC20 dopamine potentiation | potentiation, % at 10 µM | 340,000 tested, 0.34% active | AID 485347;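 active means potentiation over 3 SD above the plate norm, cut at about 30% in these data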
#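 Potentiation of an EC20 dopamine calcium response measured kinetically over 180 s, after a preceding 180 s compound-only read flagging agonists. Cells: inducible Hek293 Trex D2 line, 4000/well, cultured overnight at 30 C before dye loading.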
# D2 ag-2 – agonists of human D2 dopamine receptor. HEK293 T-REx D2 cells, calcium flux agonist mode. activation, % at 2 µM. 340,000 tested, 0.53% active;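 active means activation over 3 SD above normal in the single-dose calcium agonist read, cut at about 30% in these data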
#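 HEK293 Trex D2 cells, tetracycline-induced, o/n 30 C 5% CO2; no-wash Ca dye, RT 30–90 min; 10-cycle baseline, 23 nl cpd added, kinetic Ca read 180 s; agonist hits = positive Ca response.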
# B2AR arrestin – beta2AR (human) beta-arrestin recruitment activity. P07550. beta-arrestin recruitment to beta2AR, cell-based reporter. Potency, µM (titrated, usually from 46.1 µM), actives largely listed as activators. 330,000 tested, 0.02% active. AID 492947; further: nearly all actives have a fitted effect of over 65% in size
# Target sequence (P07550 whole entry, looked up): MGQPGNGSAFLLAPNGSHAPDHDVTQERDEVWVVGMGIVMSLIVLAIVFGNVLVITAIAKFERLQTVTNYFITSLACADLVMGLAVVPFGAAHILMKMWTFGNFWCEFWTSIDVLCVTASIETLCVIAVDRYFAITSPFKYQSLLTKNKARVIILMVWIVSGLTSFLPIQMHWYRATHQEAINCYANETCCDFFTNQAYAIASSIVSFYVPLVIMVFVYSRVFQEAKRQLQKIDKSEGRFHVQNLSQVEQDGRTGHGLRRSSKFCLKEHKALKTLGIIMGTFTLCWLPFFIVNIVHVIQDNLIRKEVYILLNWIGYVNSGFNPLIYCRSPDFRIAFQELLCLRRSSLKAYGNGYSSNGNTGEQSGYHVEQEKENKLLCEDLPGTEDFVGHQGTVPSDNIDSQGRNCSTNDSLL
# D2 antagonist – antagonizes the human D2 dopamine receptor. P14416. HEK293 TREx D2 cells, calcium flux, dopamine EC80. inhibition, % at 10 µM. 340,000 tested, 2% active. AID 485344; in the data active means inhibition above about 30%; inactive means below that, where a call was filed
#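 HEK293 T-REx D2 cells, tet-induced, calcium dye no-wash. Cpd pintool add, 180 s kinetic, then EC80 DA, 180 s kinetic. Ca flux read.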
# D3 arrestin ag – confirmation of human D3 dopamine receptor agonists, beta-arrestin | Potency, µM (series often up to 76.9 µM), usual class: activators | 2,300 tested, 4% active | DiscoveRx D3 beta-arrestin cells, luminescence, 90 min | shares compounds with D2 ag-2; further: nearly all actives have a fitted effect of over 70% in size
# D2 ag-3 – D2 receptor agonism, beta-arrestin counterscreen; shares compounds with D2 ag-2; DiscoveRx PathHunter D2 beta-arrestin, luminescence, 90 min; response scale: percent relative to full dopamine signal; Potency, µM (top dose mostly 76.9 µM), most hits filed as activators; 2,300 tested, 5.9% active; further: nearly all actives have a fitted effect of over 70% in size
# Hits are given with their value; - = inactive; ? = inconclusive; . = not tested or not shown. Rows were chosen to be rich in hits. Some 2.4% of all compounds tested hit in one or more screens of this group. Unless noted, the call rests on the fitted dose curve; in most records, active means well fitted activation curve with a large enough effect; inconclusive means small, poorly fitted or top-dose-only effect; inactive means flat fitted curve, though single readings scatter.
SMILES,D2 PAM-1,D2 ag-1,D2 PAM-2,D2 ag-2,B2AR arrestin,D2 antagonist,D3 arrestin ag,D2 ag-3
O=C(NCC(c1ccco1)N1CCc2ccccc2C1)c1ccc(Br)cc1 (centres undefined),-,-,-,-,-,-,.,.
CCCc1nn2cc(-c3ccc(C)c(C)c3)nc2s1,.,.,-,-,.,.,.,.
CN1CCc2[nH]c3ccc(C(=O)NN)cc3c2C1,-,-,-,-,-,-,.,.
O=C(Cc1ccccc1)N(c1ccc(F)cc1)C1C=CS(=O)(=O)C1 (centres undefined),-,-,-,-,-,-,.,.
O=C(CNC(=O)c1ccccc1)NCC(=O)OCC(=O)c1ccc(F)cc1,-,-,.,.,-,.,-,-
N#Cc1ccc(NC(=O)CN2CCN(c3ccccn3)CC2)cc1,-,48,-,77,-,68,?,40µM
Cc1ccc(C(c2sc3nc(C)nn3c2O)N2CCN(c3ccccc3F)CC2)cc1 (centres undefined),-,-,-,-,-,-,.,.
Cc1csc(SCC(=O)Nc2cccc(S(=O)(=O)N3CCOCC3)c2)n1,-,-,-,-,-,-,.,.
COc1cc(NS(=O)(=O)c2ccc(NC(=O)/C=C/c3cccc([N+](=O)[O-])c3)cc2)ncn1,-,-,-,-,-,-,.,.
c1cc(-c2nsc(-c3ccncc3)n2)ccn1,-,-,-,-,-,-,.,.
O=C(c1noc2c1CCCC2)N1CCN(c2ccccc2)CC1,-,-,-,-,-,-,.,.
O=C1C2CCCCN2C(=O)N1CCCCN1CCN(c2ccc(F)cc2)CC1 (centres undefined),-,-,-,-,-,-,.,.
CC(NC(=O)c1ccc2c(c1)OCO2)C(c1cccs1)N1CCN(c2ccccc2)CC1 (centres undefined),-,-,-,42.8,-,-,-,-
NS(=O)(=O)c1ccc(NC(=S)Nc2ccn(Cc3cccc4ccccc34)n2)cc1,-,-,-,-,-,42,.,.
CC1CCCCN1C(=O)CNCc1ccc(F)cc1 (centres undefined),-,-,-,-,-,-,.,.
CC(C)(C)NC(=O)c1cc2c(ccc3ccccc32)oc1=O,-,-,.,.,-,.,?,-
N#Cc1ccsc1NC(=O)CN1CCN(c2ccccc2)CC1,-,-,-,48,-,-,-,-
CC(C)SCCCCOc1ccc2ccccc2c1,-,-,-,-,-,-,-,-
CSCCC(NC(=O)c1ccccc1Br)C(=O)NCC(C)(C)N1CCOCC1 (centres undefined),-,-,-,-,-,-,.,.
COc1ccc2ccccc2c1/C=N/Nc1cccc(C(=O)O)c1,-,-,-,-,-,-,.,.
CCN(CC)CCN(C(=O)c1ccc2c(c1)CCCC2)c1nc2ccc(C)cc2s1,-,-,-,-,-,46,.,.
CCOC(=O)C1CCN(Cc2ccc(OCc3ccccc3)cc2)CC1,-,-,-,68.0,-,59.2,-,?
CCCSC1=C(C#N)C(c2ccc(OC)cc2)C2=C(CC(C)(C)CC2=O)N1 (centres undefined),-,-,-,-,-,41.7,.,.
CCOc1ccc(N(CC(=O)NC(C)CC)S(C)(=O)=O)cc1 (centres undefined),-,-,-,-,-,38,.,.
O=C(O)c1ccccc1N=Nc1ccc(O)cc1,-,-,.,.,.,.,.,.
SMILES,D2 PAM-1,D2 ag-1,D2 PAM-2,D2 ag-2,B2AR arrestin,D2 antagonist,D3 arrestin ag,D2 ag-3
O=S(=O)(NCc1cccnc1)c1ccc(Cl)s1,-,-,.,.,-,.,.,.
CC(=O)N1CCN(c2ccccc2NC(=O)c2ccc3ccccc3c2)CC1,-,-,-,-,-,46,.,.
O=C(COc1ccccc1-c1ccccc1)N/N=C/c1cccc2ccccc12,-,-,-,-,-,-,.,.
COc1ccc(CNC(=O)C(=O)NCC(c2cccnc2)N2CCN(c3ccccc3F)CC2)cc1 (centres undefined),.,.,-,-,.,.,.,.
CCN(CC)C(=O)c1sc(NC(=O)c2cccs2)c(C#N)c1C,-,-,-,-,-,-,.,.
Cc1ccsc1C(=O)NNC(=O)c1ccncc1,-,-,-,-,-,-,-,-
Cc1ccc(-c2cc(C(=O)N/N=C/c3c(C)nn(-c4ccccc4)c3C)n[nH]2)s1,-,-,-,-,-,-,.,.
c1csc(-c2nn3cnnc3c3ccccc23)c1,-,-,.,.,-,.,.,.
CC(C)N(C(=O)Cn1c(SCC(=O)NC2CC2)nc2ccccc21)C(C)C,-,-,-,-,-,-,.,.
c1ccc2c(c1)CCN(Cc1nnnn1Cc1ccc3c(c1)OCO3)C2,-,?,-,68,-,-,-,?
Cc1nc(SCc2cccc(F)c2)[nH]c(=O)c1C#N,-,-,.,.,-,.,-,-
COc1ccc(OCCCCn2c(CO)nc3ccccc32)cc1,-,-,-,-,-,74,-,-
CC(=O)N1CCC(N2CCN(c3ccccc3F)CC2)CC1,-,40.9,-,75.0,-,71.4,?,?
O=C(COc1ccccc1)Nc1ccc2[nH]ncc2c1,-,-,-,-,-,-,.,.
O=C(NCCN1CCN(c2cccc(Cl)c2)CC1)Nc1ccccc1,-,-,-,-,-,-,.,.
CCC(c1nnnn1Cc1ccc2c(c1)OCO2)N1CCN(c2ccccc2)CC1 (centres undefined),-,?,-,80,-,79,-,?
Cc1ccc(C(=O)c2coc3c2C(=O)C(=O)c2ccccc2-3)cc1,64,?,-,-,-,-,.,.
COc1ccc(-c2cc(C(F)F)n3ncc(C(=O)N4CCN5CCCC5C4)c3n2)cc1 (centres undefined),-,-,-,-,-,51.8,.,.
COc1cc(Br)cc(C(=O)N2CCc3ccccc32)c1OC,-,-,.,.,.,.,.,.
O=C(N/N=C/C=C/c1cccc([N+](=O)[O-])c1)c1ccncc1,-,-,-,-,-,-,.,.
CCOC(=O)c1ccc(NC(=O)Cn2nc3c4ccccc4n(Cc4cccc(F)c4)cc-3c2=O)cc1,.,.,-,-,.,.,.,.
Cc1nnc(SCC(=O)N(Cc2ccccc2)C(C)C)n1-c1ccccc1,-,-,-,-,-,-,.,.
CCn1c(=O)cc(OCC(=O)NCc2cccs2)c2ccccc21,-,-,.,-,-,-,.,.
COc1cc(NC(=O)NCCN2CCN(c3ccccc3)CC2)cc(OC)c1OC,-,-,-,75.0,-,76.0,-,?
